Only some compounds are listed: those with a hit (about 12% of all), similar ones and a draw of the others.
Pf growth 48h: inhibits P. falciparum growth in the first generation, 48 h; P. falciparum luciferase growth in erythrocytes, 48 h; Potency, µM (series often up to 28.7 µM), without a hit: at the highest dose activity change, negative = inhibition, actives largely listed as inhibitors; AID 504832; hit rate 5.9% among 310,000; also: % is scaled to controls: 0 for no effect and ±100 for the full control effect
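Read-out is firefly luciferase luminescence from an integrated reporter in P. falciparum, so falling signal marks reduced parasite growth. Infected erythrocytes were at 2% hematocrit and 0.1% parasitemia (final) in Albumax-supplemented RPMI 1640.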
AmpC detergent: blocks E. coli AmpC beta-lactamase in detergent assay; AmpC hydrolysis of nitrocefin, absorbance 480 nm, 0.01% Triton; Potency, µM (titrated, usually from 114 µM), for the others: at the top dose activity change, negative = inhibition, usual class: inhibitors; hit rate 0.041% among 370,000;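 also: 0% = no-compound wells and -100% = no-enzyme wells; nearly all actives have a fitted effect of over 25% in size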
Target sequence (P00811 whole entry, looked up): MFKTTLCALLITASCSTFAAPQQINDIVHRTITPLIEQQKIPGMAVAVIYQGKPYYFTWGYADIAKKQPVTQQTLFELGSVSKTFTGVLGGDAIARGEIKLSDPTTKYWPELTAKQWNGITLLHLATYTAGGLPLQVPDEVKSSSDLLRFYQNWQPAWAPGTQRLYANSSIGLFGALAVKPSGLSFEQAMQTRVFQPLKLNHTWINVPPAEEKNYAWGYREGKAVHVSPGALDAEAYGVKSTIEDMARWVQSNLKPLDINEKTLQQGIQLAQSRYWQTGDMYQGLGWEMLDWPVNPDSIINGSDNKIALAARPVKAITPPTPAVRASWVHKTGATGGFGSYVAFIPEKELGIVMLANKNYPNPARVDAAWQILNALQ
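20 mM phosphate pH 7.0 + 0.01% (detergent screen) or 0.0001% Triton X-100; 5.3 nM AmpC reagent; cpd preinc 15 min RT; nitrocefin (800 uM stock) to start; A480 q20 s × 4 min; Activity was normalised to no-enzyme and no-compound control wells.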
AmpC no deterg: blocks E. coli AmpC beta-lactamase in detergent-free assay | P00811 | AmpC nitrocefin hydrolysis, absorbance 480 nm, 0.0001% Triton | Potency, µM (highest dose often 57.1 µM), without a hit: at the top dose activity change, negative = inhibition, actives largely listed as inhibitors | hit rate 0.52% among 330,000 | AID 485341;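 also: plate controls were no compound for no effect and no enzyme for full effect; nearly all actives have a fitted effect of over 20% in size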
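AmpC (5.3 nM in the dispensed reagent) in 20 mM phosphate pH 7.0 with 0.01% (detergent screen) or 0.0001% Triton X-100 was preincubated with compounds for 15 min at room temperature. Nitrocefin was then added from an 800 uM solution, and hydrolysis was followed at 480 nm.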
Sm TGR inh: inhibitors of Schistosoma mansoni thioredoxin glutathione reductase; Q962Y6; purified TGR, DTNB reduction, TNB absorbance 405 nm; Potency, µM (series often up to 114 µM), inactives show at the top dose activity change, negative = inhibition, actives largely listed as inhibitors; hit rate 3% among 360,000; also: % is scaled to controls: 0 for no effect and ±100 for the full control effect; nearly all actives have a fitted effect of over 60% in size
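Kinetic colorimetric format: TGR-catalysed, NADPH-driven DTNB reduction monitored via TNB absorbance. Enzyme dispensed at 20 nM; compound exposure 15 min at room temperature before reaction start.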
SARS PLP yeast: blocks SARS-CoV papain-like protease in a yeast assay | S. cerevisiae expressing SARS-CoV PLpro, growth rescue | Potency, µM (titrated, usually from 32.9 µM), inactives show top-dose activity, positive = growth rescue, hits mostly activators | hit rate 0.19% among 330,000 | AID 485353; calls by dose curve; also: 0% is about no effect; nearly all actives have a fitted effect of over 55% in size
Pf growth 96h: inhibits malaria parasite growth, 96 h | P. falciparum luciferase reporter growth, 96 h | Potency, µM (doses to about 28.7 µM), without a hit: at the top dose activity change, negative = inhibition, usual class: inhibitors | hit rate 6.9% among 320,000; also: % is scaled to controls: 0 for no effect and ±100 for the full control effect
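Delayed-death screen, second-generation endpoint: infected erythrocytes, 2% hematocrit, 0.05% parasitemia final; 96 hours at 37 C, 5% CO2; luciferase detection reagent; luminescence decrease equals reduced growth.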
* = called active by the depositor; u = inconclusive; x = no result given; [ ] = another dose, or the depositor's remark. Unless noted, calls follow the shape of the dose curve; as a rule, active = well fitted curve in the direction sought with a large enough effect; inconclusive = small, poorly fitted or top-dose-only effect, or another doubt; inactive = no such curve, though single readings can be large; an effect the other way counts as inactive or inconclusive. Potency is read from the fitted curve at half-maximal effect.

SMILES	Pf growth 48h	AmpC detergent	AmpC no deterg	Sm TGR inh	SARS PLP yeast	Pf growth 96h
CCc1nn2c(=O)cc(COC(=O)c3ccccc3NC(=O)COc3ccc(C)c(C)c3)nc2s1	x	9.9%	x	1.9%	x	x
CCOC(=O)c1sc2c(c1C)c(=O)c(C(=O)OCC)cn2CC	2.33µM*	-1.1%	-19.8%	-19.9%	-9.3%	8.1%
COc1cccc(CN2C(=O)C(C)Oc3ccccc32)c1 (stereo not given)	u	-0.2%	-19.1%	-14.8%	0.6%	u
COc1ccc(-n2nc3c(c2NC(=O)COc2ccccc2)CS(=O)(=O)C3)cc1	2.3%	-7.9%	-15.5%	-6.7%	2.2%	u
COc1ccc2c(c1)C(NC(=O)C(F)(F)F)CC2=O (stereo not given)	23.1%	-2.3%	-11.5%	-1.2%	0.2%	10.9%
COc1ccc(-c2nc3sc(CCNC(=O)c4cccc(C(F)(F)F)c4)c(C)n3n2)cc1	x	0.7%	x	12.6%	x	x
COc1ccccc1-c1noc(-c2ccc(NC3CCCC3)c([N+](=O)[O-])c2)n1	x	-2.7%	x	-31.9%	x	x
CCOc1cc(S(=O)(=O)N(Cc2ccccc2)Cc2ccccc2)c(OCC)cc1-n1cnnn1	u	-0.9%	11.5%	-16.5%	5.6%	6.57µM*
Cc1nc(-c2ccc(F)cc2)c(CC(=O)Nc2ccc(C)c(S(=O)(=O)N3CCOCC3)c2)s1	8.28µM*	-7.1%	19.6%	0.8%	0.4%	9.28µM*
Cc1ccc(NC(=O)Cn2c(=O)n(-c3ccccc3)c(=O)c3ccc(C(=O)NCc4ccc5c(c4)OCO5)cc32)c(C)c1	x	4.3%	x	2.0%	x	x
CC(C)c1ccc(NC(=O)c2cc3c(=O)[nH]c4ccccc4c3n2C)cc1	x	0.3%	x	7.6%	x	x
Cc1nn(-c2cccc(Cl)c2)nc1C(=O)Nc1cccc(C(=O)NC2CC2)c1	14.7µM*	-15.0%	-24.4%	-3.2%	-4.1%	u
CN(c1ccc(OCC(=O)N2CCCC2)cc1)S(=O)(=O)c1ccc(Cl)cc1	10.4µM*	1.2%	-15.1%	-4.8%	1.6%	u
Cc1ccc2cn[nH]c2c1NC(=S)NC(=O)c1ccccc1	13.6%	-1.7%	-27.4%	14.1µM*	1.7%	-16.8%
O=CNn1cnc2c(oc3nc(-c4ccccc4)cc(-c4ccco4)c32)c1=O	23.2%	-2.3%	2.6%	39.8µM*	-0.8%	40.1%
Cc1cc(C(F)(F)F)nn1CC(=O)NCc1ccco1	17.5%	1.4%	17.2%	u	1.3%	1.47µM*
COc1ccc(CCN2CCCn3c2nc2c3c(=O)n(CC(C)C)c(=O)n2C)cc1OC	u	-0.9%	92.5%	-14.5%	-1.1%	u
Cc1ccc(-n2nnnc2-c2ccccc2)cc1	-10.2%	-0.1%	-23.7%	-0.5%	-1.6%	64.6%
CN(C(=O)c1ccc(NC(=O)Cc2cccc(NC(=O)C3CCCN(C(=O)C4CC4)C3)c2)cc1)C1CCCC1 (stereo not given)	14.7µM*	-0.9%	148.5%	5.8%	5.2%	u
O=C1NN(c2ccc(F)cc2)C(=O)/C1=C\C=C\c1ccco1	-1.3%	-11.1%	-20.9%	u	-4.8%	1.65µM*
Cc1c(C(=O)N2CCc3ccccc32)cnn1C	16.6%	-5.4%	-13.9%	-12.3%	-5.4%	6.8%
CNC(=O)Nc1ccccc1F	x	-1.5%	1.3%	-21.9%	-0.9%	37.3%
Cc1cc(NCCCN2CCOCC2)n2nc(C)c(-c3ccccc3)c2n1	u	-13.2%	113.5%	11.9%	8.1%	u
CCc1ccccc1NC(=O)Nc1nnc(N(C)Cc2ccccc2)s1	x	-4.7%	x	-11.0%	x	x
N=C1S/C(=C\c2ccc(-c3ccccc3C(=O)O)o2)C(=O)N1c1ccc2c(c1)OCO2	15.7%	2.9%	-33.2%	-28.7%	4.4%	u
SMILES	Pf growth 48h	AmpC detergent	AmpC no deterg	Sm TGR inh	SARS PLP yeast	Pf growth 96h
CCCCn1c(N)c(N(CC(C)C)C(=O)C2CCN(S(=O)(=O)c3ccc(F)cc3)CC2)c(=O)[nH]c1=O	u	-11.8%	8.1%	-7.8%	7.6%	u
Cc1ccc(N(C(=O)CCC(=O)Nc2cc(C)on2)C(C(=O)NC2CCCC2)c2ccccc2)cc1 (stereo not given)	11.7µM*	3.5%	1.5%	7.8%	0.5%	1.7%
COc1cc([N+](=O)[O-])ccc1NC(=O)CN1CCN(C(=O)c2ccco2)CC1	u	-5.2%	23.4%	-6.5%[57.1 µM]	-0.7%	u
Cc1cccc(NC(=O)CCNS(=O)(=O)c2ccc(Cl)cc2)c1	26.9%	0.1%	-7.8%	-13.0%	-2.2%	2.0%
Clc1cccc(C2Nc3cccc4cccc(c34)N2)c1	7.38µM*	5.3%	-28.7%	3.16µM*	2.3%	62.7%
CN(C)C1=NC[C@H](Cc2ccccc2)N1CC1CCC(C(C)(C)C)CC1 (stereo not given in full)	u	u	12.0%	4.1%	-7.3%	u
CC1=NC(Nc2nc(C)c3ccccc3n2)=NC(C)(C)C1	u	u	-47.8%	25.1µM*	-5.0%	u
Cc1ccccc1CNC(=O)c1ccc(CSCc2ccccc2)cc1	u	-1.9%	u	1.0%	-2.5%	6.57µM*
COCCN1CCC(CNCc2cn(-c3cc(C)ccc3C)nc2-c2ccccc2)C1 (stereo not given)	4.65µM*	11.6%	109.2%	5.3%	0.3%	u
CC(=O)Nc1ccc(Nc2cc(C(C)C)nc3c(-c4ccccc4)c(C)nn23)cc1	u	-2.6%	95.7%	3.3%	-7.4%	13.1µM*
O=C(NCCCO)c1cc2c(cn1)[nH]c1ccccc12	63.3%	1.8%	-9.3%	8.3%	-0.7%	68.8%
COc1ccc2nc(N(Cc3cccnc3)C(=O)CCc3ccccc3)sc2c1	x	5.8%	x	12.1%	x	x
CC(C)c1nc2c(c(=O)c3ccccc3n2C)c(=O)n1CCc1ccccc1	u	6.5%	-3.1%	-8.6%	0.3%	4.65µM*
C=CCN1c2ccccc2C(=O)C(C)S1(=O)=O (stereo not given)	x	x	-20.5%	x	-8.6%	x
[O-][n+]1c2ccc3nonc3c2nn1-c1ccccc1Cl	12.1%	-1.9%	0.8%	-4.2%	u	-14.9%

Bioassay records: PubChem, National Center for Advancing Translational Sciences (NCATS)
